Assays:
Details in all cases: Compound Concentration (nM):1000
[1] = system: CDK3
[2] = system: CDK4-cyclinD1
[3] = system: CDK4-cyclinD3
[4] = system: CDK4
[5] = system: CDK5
[6] = system: CDK7
[7] = system: CDK8
[8] = system: CDK9
[9] = system: CDKL1
[10] = system: CDKL2
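Further: KINOMEscan scanMAX binding as percent activity remaining versus control; lower means stronger binding.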

Compound	Percent Control [1] [%]	Percent Control [2] [%]	Percent Control [3] [%]	Percent Control [4] [%]	Percent Control [5] [%]	Percent Control [6] [%]	Percent Control [7] [%]	Percent Control [8] [%]	Percent Control [9] [%]	Percent Control [10] [%]
NS(=O)(=O)c1ccc(Nc2ncc(-c3ccccc3)o2)cc1 [GW572399X]	100	60	88	95	100	21	93	100	80	65
CCn1c(-c2nonc2N)nc2c(C#CC(C)(C)O)nc(OCCNC)cc21.Cl [GSK949675]	100	100	92	100	85	88	100	100	90	100
CC1=C(C(=O)Nc2ccc3[nH]ncc3c2)C(c2ccc3ccccc3c2)CC(=O)N1 (stereo not shown) [GSK270822A]	99	63	94	94	100	88	71	100	91	93
CCS(=O)(=O)c1ccc(OC)c(Nc2ncc(-c3cccc(OC)c3)o2)c1 [GW580509X]	100	93	93	99	100	84	100	100	98	98
NS(=O)(=O)c1ccc(N/N=C2\C(=O)Nc3ccc(C(=O)NCCc4c[nH]cn4)cc32)cc1 [GW300660X]	100	12	30	100	100	33	100	100	55	100
COc1cc2ncn(-c3cc(O[C@H](C)c4ccccc4Cl)c(C(N)=O)s3)c2cc1OC [GSK237701A]	100	81	100	86	100	76	48	100	94	86
COc1cc(C)c(N(C)C(=O)CN(C)C)cc1Nc1nc(Nc2cccc(F)c2C(N)=O)c2cc[nH]c2n1 [GSK2219385]	92	89	100	90	100	73	100	100	79	100
COc1ccc(COc2ccc(Cc3cnc(N)nc3N)cc2OC)cc1 [GW632580X]	100	99	93	94	93	100	100	100	82	100
Cl.c1ccc(Cc2nc3ccc(Nc4ncnc5ccccc45)cc3[nH]2)cc1 [GR269666A]	100	93	100	93	100	100	88	100	100	100
CN(C)CCNC(=O)Nc1ccc(N(C)c2ccnc(Nc3ccc(CS(C)(=O)=O)cc3)n2)cc1.Cl [GW830900A]	100	81	100	97	85	65	75	98	88	28
COc1cc(N2CCN(C(C)C)CC2)ccc1Nc1nc(Nc2ccc(F)cc2C(=O)NC[C@@H](O)CO)c2cc[nH]c2n1 [GSK1392956A]	100	85	100	89	100	93	100	100	100	100
CCS(=O)(=O)c1ccc(OC)c(Nc2ncc(-c3cccc(F)c3)o2)c1 [GW621970X]	100	99	100	100	100	85	100	100	100	100
CCc1ccc(Oc2nccc(-c3c(-c4ccc(F)cc4)ncn3C3CCNCC3)n2)cc1 [SB-242719]	100	94	76	91	100	88	86	100	86	96
C[C@@H](Oc1cc(-n2cnc3ccc(OC4CCN(C)CC4)cc32)sc1C(N)=O)c1ccccc1Cl [GSK579289A]	90	100	69	94	100	70	100	100	53	100
Cl.O=C(Nc1ccc(Oc2ccc3[nH]c(NC(=O)c4ccccc4)nc3c2)cc1)Nc1cc(C(F)(F)F)ccc1F [GW709042A]	100	92	100	84	100	32	54	81	92	69
CN1CCN(C(=O)c2ccc(NC(=O)Nc3ccc(N(C)c4ccnc(Nc5ccc(CS(C)(=O)=O)cc5)n4)cc3)cc2)CC1.Cl [GW830263A]	100	77	89	83	91	61	85	69	73	1.7

Compound	Percent Control [1] [%]	Percent Control [2] [%]	Percent Control [3] [%]	Percent Control [4] [%]	Percent Control [5] [%]	Percent Control [6] [%]	Percent Control [7] [%]	Percent Control [8] [%]	Percent Control [9] [%]	Percent Control [10] [%]
COc1ccc2c(-c3ccnc(Nc4cccc(OC(F)(F)F)c4)n3)cnn2n1 [GW810372X]	100	90	74	83	100	61	90	97	77	18
COc1cccc(-c2c[nH]c3c(N/N=C/c4ccncc4)ncnc23)c1 [GW814408X]	67	26	25	100	82	2.2	100	65	15	26
COc1cc(/C=N/Nc2ncnc3[nH]ncc23)ccc1O [GW578748X]	100	79	100	92	84	70	83	100	52	100
COc1cc2ncnc(Nc3ccc4c(cnn4Cc4ccccc4)c3)c2cc1OC.Cl [GW282449A]	100	100	100	100	100	100	100	100	100	95
NS(=O)(=O)c1ccc(N/N=C2\C(=O)Nc3ccc(-c4cnco4)cc32)cc1 [GW276655]	47	29	31	94	81	32	100	93	39	49
O=C1Nc2ccc(C(=O)c3ccco3)cc2C1=Cc1cc(Cl)c(O)c(Cl)c1 [GW406108X]	100	78	94	94	89	76	80	100	88	100
NS(=O)(=O)c1ccc(N/N=C2\C(=O)Nc3ccc(C(=O)NCc4ccncc4)cc32)cc1 [GW300657X]	66	13	12	84	77	13	75	100	46	99
Cl.O=C(Nc1ccc(Oc2ccc3[nH]c(NC(=O)c4ccco4)nc3c2)cc1)Nc1cc(C(F)(F)F)ccc1F [GW683134A]	100	100	100	100	100	12	100	100	77	6.5
COC(=O)Nc1nc2ccc(Oc3ccc(NC(=O)Nc4cc(C(F)(F)F)ccc4F)cc3)cc2s1.Cl [GW693917A]	100	96	90	100	100	9.3	20	86	73	0
CN(C)c1cc2c(Nc3ccc4c(cnn4Cc4ccccc4)c3)ncnc2cn1 [GW282974X]	100	81	84	89	39	82	100	100	75	100
CC1=C(C(=O)Nc2ccc3[nH]ncc3c2)C(c2ccc(Cl)c(Cl)c2)CC(=O)N1 (stereo not shown) [GSK299115A]	100	74	100	80	100	83	47	100	96	80
NS(=O)(=O)c1ccc(N/N=C2\C(=O)Nc3ccc(Cl)cc32)cc1 [GW280670X]	100	77	100	100	100	100	100	100	96	78
Cl.O=S1CCN(Cc2ccc(-c3ccc4ncnc(Nc5ccc(OCc6ccccc6)c(F)c5)c4c3)o2)CC1 [GW576924A]	100	100	100	100	100	100	86	100	100	100
CC(C)COC(=O)c1ccc2c(c1)/C(=C/Nc1ccc(S(N)(=O)=O)cc1)C(=O)N2 [GW416981X]	42	3.8	13	91	36	3.7	86	100	52	24
COc1cc(C=NNc2ncnc3c2cnn3-c2ccccc2)ccc1O [GW513184X]	97	89	81	100	64	4	100	100	80	22
